Reference: PubChem BioAssay (Tox21)
A number with no mark means an inactive call. Inconclusive results are not listed. Where a call stands in place of a potency, no number is given. Calls of active or inactive are those of the source. Unless noted, the call rests on the fitted dose curve; in most records, active means well fitted curve in the direction sought with a large enough effect in the repeat runs; inconclusive means weak or mixed curves; inactive means no such curve, though single readings can be large; an effect the other way counts as inactive or inconclusive.

Tests used:
[1] = molecular target: Luciferin 4-monooxygenase (Photinus pyralis) (UniProt P08659); experiment: qHTS assay to identify small molecule inhibitors of firefly luciferase (AID 1224835); further: nearly all actives have a fitted effect of over 25% in size; further: potency means the concentration at half of the fitted maximal effect
Chain of Luciferin 4-monooxygenase (Photinus pyralis) (P08659 whole entry, looked up): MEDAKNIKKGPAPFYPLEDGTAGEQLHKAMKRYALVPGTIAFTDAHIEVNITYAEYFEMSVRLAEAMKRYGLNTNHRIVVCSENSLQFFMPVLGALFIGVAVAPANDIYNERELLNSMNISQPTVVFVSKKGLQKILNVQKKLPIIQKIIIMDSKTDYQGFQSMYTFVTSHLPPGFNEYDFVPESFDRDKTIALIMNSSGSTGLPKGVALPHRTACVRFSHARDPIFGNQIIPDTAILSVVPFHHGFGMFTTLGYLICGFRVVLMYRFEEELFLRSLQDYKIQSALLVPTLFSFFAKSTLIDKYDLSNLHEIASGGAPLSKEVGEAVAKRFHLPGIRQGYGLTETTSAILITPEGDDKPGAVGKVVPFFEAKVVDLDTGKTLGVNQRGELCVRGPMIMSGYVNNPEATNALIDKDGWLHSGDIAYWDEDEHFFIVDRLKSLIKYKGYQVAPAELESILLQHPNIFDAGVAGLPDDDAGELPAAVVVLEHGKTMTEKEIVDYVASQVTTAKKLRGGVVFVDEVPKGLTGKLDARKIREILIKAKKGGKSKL
Outline: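 Inhibition of purified Photinus luciferase is measured by luminescence. Substrate levels (D-luciferin, ATP) sit at their KM values. Each compound is tested in a concentration series.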

[2] = qHTS assay to identify small molecule agonists of the constitutive androstane receptor (CAR) signaling pathway - cell viability counter screen (AID 1224836); further: nearly all actives have a fitted effect of over 45% in size
Outline: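 HepG2-CYP2B6-hCAR, 2500 cells/well, 4 h pre-incubation; cpd 15 conc + PK11195 0.75 uM final; 23 h, 37 C/5% CO2; CellTiter-Fluor, fluorescence.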

[3] = qHTS assay to identify small molecule antagonists of the constitutive androstane receptor (CAR) signaling pathway - cell viability counter screen (AID 1224837); further: nearly all actives have a fitted effect of over 45% in size
Outline: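 Using CellTiter-Fluor, viability is scored in HepG2 cells stably carrying hCAR and a 2.2kb CYP2B6 reporter after 23 hr compound exposure across 15 concentrations, with CITCO present at 50 nM.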

[4] = qHTS assay to identify small molecule antagonists of the estrogen related receptor signaling pathway with the pleiotropic PPARgamma coactivator (PGC) from Tox21 10K library - cell viability counter screen (AID 1224840; active means well fitted cell-killing curve with a large enough effect in the repeat runs, not every such curve was filed as active; further: nearly all actives have a fitted effect of over 40% in size)
Outline: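 Here the PGC/ERR cells serve as a cytotoxicity control: they are exposed to compounds for 17.5 hours at 37 C, and live-cell signal is quantified using CellTiter-Fluor fluorescence.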

[5] = qHTS assay to identify small molecule antagonists of the estrogen related receptor signaling pathway with the pleiotropic PPARgamma coactivator (PGC) from Tox21 10K library (AID 1224841; call rule not given here; further: actives are mostly falling curves and most rising ones were filed inactive; nearly all actives have a fitted effect of over 50% in size)
Outline: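 Each well held 2,000 PGC/ERR cells, pre-incubated six hours (37 C, 5% CO2). Test substances in DMSO were added by pin tool and left for 18 h at 37 C before luciferase detection by One-Glo.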

[6] = qHTS assay to identify small molecule agonists of the estrogen related receptor signaling pathway with the pleiotropic PPARgamma coactivator (PGC) from Tox21 10K library (AID 1224842); further: nearly all actives have a fitted effect of over 15% in size
Outline: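 Luminescence from One-Glo (30 min, room temperature) measured after PGC/ERR cells had 18 h at 37 C with pinned compound (23 nL in DMSO). Cells had been seeded at 2,000 per well and pre-incubated 6 h.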

[7] = molecular target: Thyrotropin receptor (Homo sapiens) (UniProt P16473); experiment: qHTS assay to identify small molecule agonists of the thyroid stimulating hormone receptor (TSHR) signaling pathway (AID 1224843; calls by dose curve; further: nearly all actives have a fitted effect of over 45% in size)
Chain of Thyrotropin receptor (Homo sapiens) (P16473 whole entry, looked up): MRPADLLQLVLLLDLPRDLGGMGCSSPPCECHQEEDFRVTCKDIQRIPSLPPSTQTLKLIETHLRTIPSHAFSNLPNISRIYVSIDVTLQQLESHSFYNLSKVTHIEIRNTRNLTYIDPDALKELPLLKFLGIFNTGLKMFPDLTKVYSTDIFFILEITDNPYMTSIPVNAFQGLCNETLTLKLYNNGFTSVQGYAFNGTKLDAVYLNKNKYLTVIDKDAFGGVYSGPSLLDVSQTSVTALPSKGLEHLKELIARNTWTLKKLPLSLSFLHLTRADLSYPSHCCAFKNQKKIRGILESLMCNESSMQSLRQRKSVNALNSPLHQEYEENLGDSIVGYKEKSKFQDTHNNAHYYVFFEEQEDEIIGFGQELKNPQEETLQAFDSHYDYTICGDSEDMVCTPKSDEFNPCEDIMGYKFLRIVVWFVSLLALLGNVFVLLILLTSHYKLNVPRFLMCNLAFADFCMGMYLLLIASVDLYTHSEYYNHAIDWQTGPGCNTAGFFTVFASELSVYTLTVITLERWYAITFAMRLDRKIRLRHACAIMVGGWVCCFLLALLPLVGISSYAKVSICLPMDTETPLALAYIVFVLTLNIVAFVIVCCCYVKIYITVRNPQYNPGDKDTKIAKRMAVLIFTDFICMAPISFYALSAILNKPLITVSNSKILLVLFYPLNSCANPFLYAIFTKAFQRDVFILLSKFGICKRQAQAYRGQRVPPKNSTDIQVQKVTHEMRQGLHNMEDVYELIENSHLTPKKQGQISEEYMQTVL
Outline: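 HEK293 cells stably bearing the thyrotropin receptor were plated at 800 cells/well and challenged with compound (30 min, RT). Accumulated cAMP was quantified via cAMP-d2 competing for cryptate-tagged antibody.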

[8] = qHTS assay to identify small molecule agonists of the hypoxia (HIF-1) signaling pathway - cell viability counter screen (AID 1224844; calls by dose curve; further: nearly all actives have a fitted effect of over 50% in size)
Outline: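 Multiplexed with the HRE beta-lactamase assay, this viability read used CellTiter-Glo luminescence (30 min, RT) on HRE-bla ME-180 cells treated 17 hrs with compounds in 0.5% dialyzed FBS medium.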

[9] = qHTS assay to identify small molecule agonists of H2AX (AID 1224845; active means well fitted activation curve with a large enough effect in the signal ratio in the repeat runs, not every such curve was filed as active; the % refers to the signal ratio)
Outline: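 Phospho-H2AX Ser139 measured by HTRF (ex 320 nm; em 665 and 620 nm) after 24 hr antibody incubation. Compounds, 15 concentrations, 0.76% DMSO, were applied to CHO-K1 cells for 3hr at 37C before lysis.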

[10] = qHTS assay to identify small molecule agonists of the hypoxia (HIF-1) signaling pathway (AID 1224846; active means well fitted activation curve with a large enough effect in the signal ratio in the repeat runs, not every such curve was filed as active; the % refers to the signal ratio)
Outline: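 Hypoxia-pathway activation was scored as increased beta-lactamase from an HRE-controlled reporter in ME-180 cells; plated at 2,000 cells per well with 0.5% dialyzed FBS, they were exposed 17 hrs to compounds and then given CCF4-AM.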

[11] = qHTS assay to identify small molecule agonists of H2AX - cell viability counter screen (AID 1224847; calls by dose curve;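 further: wild-type CHO-K1 cells; top concentration of the series differs between compounds; nearly all actives have a fitted effect of over 30% in size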)
Outline: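 Cells plated first: CHO-K1, 1000 per well in 10% FBS medium, incubated overnight at 37C. Then 15-point compound titration added (final DMSO 0.76%) for 3 hr. Finally CellTiter-Glo added and luminescence read.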

[12] = qHTS assay to identify small molecule antagonists of the estrogen related receptor (ERR) signaling pathway from Tox21 library (AID 1224848); further: nearly all actives have a fitted effect of over 50% in size
Outline: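 Reading was by luminescence 30 min after ONE-Glo addition. Before that, ERR cells at 2,000 per well had rested 6 h at 37 C/5% CO2 and then received pin-tooled compounds in DMSO for 18 h at 37 C.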

[13] = qHTS assay to identify small molecule agonists of the estrogen related receptor (ERR) signaling pathway from Tox21 library (AID 1224849; calls by dose curve; further: nearly all actives have a fitted effect of over 15% in size); details: ERR reporter cell line, ONE-Glo luciferase, 18 h
Outline: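 Six hours post-seeding at 37 C/5% CO2, ERR cells receive DMSO-solubilised compounds; after 18 h at 37 C, ONE-Glo reagent is applied and luminescence recorded.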

[14] = qHTS RealTime-Glo MT Cell Viability Assay in HepG2 cells - 24 hour (AID 1224867); further: nearly all actives have a fitted effect of over 50% in size
Outline: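 Cell number in HepG2 cultures estimated from NanoLuc luminescence generated by metabolic reduction of a prosubstrate by living cells. The homogeneous, nonlytic format allowed repeated reads at 0, 8, 16, 24, 32 and 40 h of compound exposure.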

[15] = qHTS RealTime-Glo MT Cell Viability Assay in HEK293 cells - 32 hour (AID 1224868)
Outline: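 Homogeneous bioluminescent viability format in HEK293 cells (600 cells/well). Following 5 h at 37 C/5% CO2, 23 nL compound was pintooled; the signal was measured repeatedly during 40 h incubation.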

[16] = A CellTox Green Cytotoxicity Assay to monitor cytotoxicity in HEK293 cells - 0 hour (AID 1224869); further: nearly all actives have a fitted effect of over 50% in size
Outline: (§1)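 Seeding of HEK293 cells together with cytotoxicity dye preceded a 5 h incubation at 37 C/5% CO2. Test compounds in DMSO were then added and fluorescence monitored across 40 h.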

[17] = qHTS RealTime-Glo MT Cell Viability Assay in HepG2 cells - 40 hour (AID 1224870); further: nearly all actives have a fitted effect of over 50% in size
Outline: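 Real-time viability: cells seeded at 600 per well together with NanoLuc and cell-permeant prosubstrate, compounds added after 5 h incubation. Luminescence tracked at 0, 8, 16, 24, 32 and 40 h of exposure.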

[18] = A CellTox Green Cytotoxicity Assay to monitor cytotoxicity in HEK293 cells - 40 hour (AID 1224871); further: nearly all actives have a fitted effect of over 45% in size
Outline: as §1

[19] = molecular target: Nuclear receptor subfamily 1 group I member 3 (Homo sapiens) (UniProt Q14994); experiment: qHTS assay to identify small molecule antagonists of the constitutive androstane receptor (CAR) signaling pathway (AID 1224838);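 further: HepG2 cells stably expressing hCAR with CYP2B6 luciferase reporter stimulated by CITCO; nearly all actives have a fitted effect of over 40% in size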
Chain of Nuclear receptor subfamily 1 group I member 3 (Homo sapiens) (Q14994 whole entry, looked up): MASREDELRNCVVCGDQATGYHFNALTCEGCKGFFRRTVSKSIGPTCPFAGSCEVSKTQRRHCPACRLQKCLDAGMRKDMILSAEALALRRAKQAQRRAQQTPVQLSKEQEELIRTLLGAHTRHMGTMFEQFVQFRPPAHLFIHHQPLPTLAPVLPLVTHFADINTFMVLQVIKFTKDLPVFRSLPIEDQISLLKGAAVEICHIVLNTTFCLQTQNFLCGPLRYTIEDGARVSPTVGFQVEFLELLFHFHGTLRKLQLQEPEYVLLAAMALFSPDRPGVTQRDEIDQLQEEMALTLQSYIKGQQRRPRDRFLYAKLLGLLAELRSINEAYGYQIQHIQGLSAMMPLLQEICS
Outline: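 Reporter luminescence was quantified after 24 h exposure of hCAR/CYP2B6-2.2kb double-stable HepG2 cells to compounds at 15 concentrations in the presence of 50 nM CITCO final.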

SMILES | Potency [1] | Potency [2] | Potency [3] | Potency [4] | Potency [5] | Potency [6] | Potency [7] | Potency [8] | Potency [9] | Potency [10] | Potency [11] | Potency [12] | activity change, positive = activation ([13]; at 42.5 µM (top of the series)) | Potency [14] | Potency [15] | Potency [16] | Potency [17] | Potency [18] | activity change, positive = activation ([13]; at 92.4 µM (top of the series)) | Potency [19]
Cc1cccc(C)c1NC(=O)c1ccc(N)cc1 | inactive | inactive | inactive | inactive | inactive | inactive | inactive | inactive | inactive | inactive | inactive | inactive | 5.09% | inactive | inactive | inactive | inactive | inactive | – | –
COC(=O)c1ccccc1OC | inactive | inactive | inactive | inactive | inactive | inactive | inactive | inactive | inactive | inactive | – | inactive | – | inactive | inactive | inactive | inactive | inactive | 0.916% | –
CN(C)C(=O)COC(=O)Cc1ccc(OC(=O)c2ccc(N=C(N)N)cc2)cc1 | inactive | inactive | inactive | inactive | inactive | – | inactive | inactive | inactive | inactive | inactive | inactive | -1.22% | inactive | inactive | inactive | inactive | inactive | – | –
O[C@@H]([C@H](O)[C@H](O)CBr)[C@H](O)CBr | inactive | inactive | inactive | inactive | – | – | inactive | inactive | inactive | inactive | inactive | – | – | inactive | inactive | inactive | inactive | inactive | – | –
Cc1cc(=O)oc2cc(O)cc(O)c12 | inactive | – | inactive | inactive | – | – | inactive | – | – | – | – | – | – | inactive | inactive | – | inactive | – | -20.6% | inactive
CC[N+](CC)(CC)CCOC(=O)C(C1CCCC1)C1CCCC1 | inactive | inactive | inactive | inactive | – | – | – | inactive | inactive | inactive | inactive | – | -21.2% | inactive | – | inactive | inactive | inactive | – | –
C=CCn1c(=O)n(CC=C)c(=O)n(CC=C)c1=O | inactive | inactive | inactive | inactive | – | – | inactive | inactive | inactive | inactive | inactive | – | – | inactive | inactive | inactive | inactive | inactive | – | –
COc1ccc(-c2coc3cc(O)ccc3c2=O)cc1 | 2000 nM (active) | inactive | inactive | inactive | – | – | inactive | inactive | inactive | inactive | inactive | – | – | inactive | inactive | – | inactive | inactive | – | –
